In experiment [1] the test system is XIP peptide (Xip251-270) binding. The experiment can be described thus: XIP fragment 251-270 binding compounds – biochemical, small-molecule microarray, fluorescence 635/667 nm, 0.1 µg/mL protein, primary screen (AID 1182). Conditions: fluorescent protein binding, 635 nm, higher = more signal, called active from +8 up or from −8 down.
The next experiment deals with XIP peptide (Xip251-270). Briefly: compounds binding XIP fragment 251-270 – biochemical, small-molecule microarray, fluorescence 635/667 nm, 0.5 µg/mL protein, primary screen (AID 1183). As to conditions: fluorescence 635 nm, higher = more signal.
The nature of experiment [2]: blood-stage malaria parasite viability loss – strain 3D7, DAPI fluorescence, 100 nL, primary screen (AID 1184).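 Also: parasites grown inside human red blood cells in medium with human serum.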 Conditions: P. falciparum 3D7 growth, 3 d, higher = more signal.
The target of experiment [3] is Homeobox protein Hox-A13 (Mus musculus) (UniProt Q62424). The experiment can be described thus: disruptors of Hoxa13 oligonucleotide interaction – biochemical, fluorescence polarization, labeled oligonucleotide, primary screen (AID 1185). As to conditions: Hoxa13:DNA binding, 15 min, higher = more signal, called active from +8 up or from −8 down. On the technique in general: Polarisation of emitted light reports the rotation of a fluorescent probe.

The nature of experiment [4]: blockers of DNA damage checkpoint Chk1 activation – imaging, HeLa, hydroxyurea, phospho-Chk1 antibody, percent positive cells, primary screen (AID 1186). As to conditions: hydroxyurea-induced phospho-Chk1 immunofluorescence imaging, higher = more signal.
Experiment [5] can be described thus: blockers of DNA damage checkpoint Chk1 activation – imaging, HeLa, hydroxyurea, phospho-Chk1 nuclear intensity, primary screen (AID 1187). Conditions: hydroxyurea-induced phospho-Chk1 immunofluorescence imaging, higher = more signal.

Active and inactive are the calls of the source. Unless noted, no rule for the calls is given here.

Chain of Homeobox protein Hox-A13 (Mus musculus) (Q62424 whole entry, looked up): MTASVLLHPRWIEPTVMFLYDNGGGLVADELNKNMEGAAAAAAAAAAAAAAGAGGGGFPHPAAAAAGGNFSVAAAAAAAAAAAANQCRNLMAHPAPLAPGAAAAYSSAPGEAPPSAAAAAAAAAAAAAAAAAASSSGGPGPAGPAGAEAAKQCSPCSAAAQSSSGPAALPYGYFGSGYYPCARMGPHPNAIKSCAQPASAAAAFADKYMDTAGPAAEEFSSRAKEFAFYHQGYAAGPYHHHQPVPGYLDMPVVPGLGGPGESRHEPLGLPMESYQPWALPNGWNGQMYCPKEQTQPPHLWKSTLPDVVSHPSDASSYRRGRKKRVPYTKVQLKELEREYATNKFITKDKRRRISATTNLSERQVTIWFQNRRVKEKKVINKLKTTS

For the compound `CN(C)CCCC[C@@H]1NC(=O)[C@H]2C[C@@H](C(=O)NCCCCCCNC(=O)CS)[C@@H](c3cccc(OCCO)c3)N2C1=O`, the composite z-score in experiment [1] is 0.305 (inactive); in the experiment on XIP peptide (Xip251-270), 0.603. Besides, the z-score in experiment [2] was 0.162; in experiment [3], -1.91 (inactive); in experiment [4] it was 0.542 (inactive); in experiment [5] it was 0.68 (inactive).

`COCCOC(=O)N1C(=O)[C@@]2(c3cc(C#CCNC(N)=O)ccc31)[C@H](C(=O)Nc1nc3ccccc3s1)[C@H]1C(=O)O[C@H](c3ccccc3)[C@H](c3ccccc3)N1[C@@H]2c1ccc(O)cc1`: the composite z-score was -0.0637 (inactive) in experiment [1] and 0.321 with XIP peptide (Xip251-270). Also, the z-score is 0.106 in experiment [2], -0.879 (inactive) in experiment [3], -0.0038 (inactive) in experiment [4] and -0.0749 (inactive) in experiment [5].

With `CCOC(=O)C[C@H]1[C@H](OC(=O)c2cc3ccccc3oc2=O)[C@@H](NC(=O)c2ccc(-c3ccccc3)cc2)c2cc(OCCCO)ccc2N1C(=O)Cc1ccc(OC)cc1`, the values for the composite z-score (in experiment [1]; in the experiment with XIP peptide (Xip251-270)) were 0.108 (inactive) and 0.437, respectively. In addition, the z-score in experiment [2] was -0.638; in experiment [3], -3.12 (inactive); in experiment [4] it was 0.105 (inactive); in experiment [5] it was -0.0512 (inactive).

On to `O=C(NCCN1CCOCC1)[C@@H]1c2ccccc2C(=O)N(CC23CC4CC(CC(C4)C2)C3)[C@H]1c1ccc(CO)cc1`, for which the values for the composite z-score (in experiment [1]; with XIP peptide (Xip251-270)) were 0.238 (inactive) and 0.771, respectively. The z-score in experiment [2] is -1.32; in experiment [3] it was -5.14 (inactive); in experiment [4], 0.333 (inactive); in experiment [5], 0.707 (inactive).

In the case of `C=C(COC)C(=O)CC[C@H](OC(C)=O)c1ccccc1OCCO`, the composite z-score is -0.245 (inactive) in experiment [1] and 0.337 with XIP peptide (Xip251-270). The z-score in experiment [2] was -2.64; in experiment [3], -3.78 (inactive); in experiment [4] it was -0.201 (inactive); in experiment [5], -0.218 (inactive).

With `CC(C)Cc1ccc(CN2CC[C@@H](NC(=O)c3ccccc3)C2)cc1`, the composite z-score in experiment [1] was 0.321 (inactive); in the experiment on XIP peptide (Xip251-270) it was 0.447. Besides, the z-score in experiment [2] was -1.68; in experiment [3] it was -1.52 (inactive); in experiment [4], -0.681 (inactive); in experiment [5], -0.744 (inactive).

For `C=CCOC(=O)[C@H]1[C@@H]2C(=O)O[C@@H](c3ccccc3)[C@@H](c3ccccc3)N2[C@@H](c2ccc(OCCOC(=O)[C@@H]3C[C@@H]4C(=O)N[C@@H](Cc5ccccc5)C(=O)N4[C@@H]3c3ccc(O)cc3)cc2)[C@]12C(=O)Nc1ccc(I)cc12`, the composite z-score in experiment [1] is 1.12 (inactive); in the experiment with XIP peptide (Xip251-270), 0.751. The z-score in experiment [2] was -1.39; in experiment [3], 0.703 (inactive); in experiment [4], -0.272 (inactive); in experiment [5] it was -0.152 (inactive).

Take `COCCOC(=O)N1C(=O)[C@@]2(c3cc(C#CC4(O)CCCCCC4)ccc31)[C@H](C(N)=O)[C@H]1C(=O)O[C@H](c3ccccc3)[C@H](c3ccccc3)N1[C@@H]2c1ccc(OCCO)cc1`: the composite z-score is 1.56 (inactive) in experiment [1] and 0.73 with XIP peptide (Xip251-270). The z-score in experiment [2] was -1.62; in experiment [3], -0.51 (inactive); in experiment [4], -0.0908 (inactive); in experiment [5], -0.524 (inactive).

On to `COC(=O)[C@@]1(Cc2ccc(F)cc2)[C@H]2c3cc(C(=O)N(C)C)n(CCF)c3C[C@H]2CN1C(=O)c1ccccc1`, for which the composite z-score in experiment [1] was 0.588 (inactive); with XIP peptide (Xip251-270), 0.779. The z-score was -0.552 in experiment [2], -5.09 (inactive) in experiment [3], -0.847 (inactive) in experiment [4] and -0.595 (inactive) in experiment [5].

In the case of `O=C(NCC(F)(F)F)[C@@H]1c2ccccc2C(=O)N(Cc2cc(C(F)(F)F)cc(C(F)(F)F)c2)[C@H]1c1ccc(CO)cc1`, the values for the composite z-score (in experiment [1]; with XIP peptide (Xip251-270)) were -0.398 (inactive) and 0.637, respectively. The z-score in experiment [2] was 0.362; in experiment [3], -2.44 (inactive); in experiment [4], -0.373 (inactive); in experiment [5], -0.356 (inactive).

For `COCCOC(=O)N1C(=O)[C@@]2(c3cc(C#CCNC(N)=O)ccc31)[C@H](c1ccc(O)cc1)N1[C@H](c3ccccc3)[C@H](c3ccccc3)OC(=O)[C@H]1[C@@H]2C(=O)N1CCc2cc(OC)c(OC)cc2C1`, the values for the composite z-score (in experiment [1]; with XIP peptide (Xip251-270)) were -0.0561 (inactive) and 0.329, respectively. The z-score in experiment [2] is -0.0011; in experiment [3] it was -1.73 (inactive); in experiment [4], 0.0017 (inactive); in experiment [5], -0.0878 (inactive).

On to `COCCCNC(=O)[C@@]1(CCC(=O)OC(C)(C)C)N=C(c2ccc(OCCCO)cc2)O[C@H]1c1ccccc1`, for which the results for the composite z-score (in experiment [1]; in the experiment with XIP peptide (Xip251-270)) were 0.809 (inactive) and 0.754, respectively. For the same compound, the z-score is -0.0488 in experiment [2], -4.75 (inactive) in experiment [3], 0.185 (inactive) in experiment [4] and 0.633 (inactive) in experiment [5].

Turning to `O=C1c2ccccc2[C@@]2(Cc3ccccc3N(CC(F)(F)F)C2=O)[C@H](c2ccc(CO)cc2)N1Cc1ccccc1`, the composite z-score in experiment [1] was -0.158 (inactive); with XIP peptide (Xip251-270), -0.48. Besides, the z-score in experiment [2] was -1.17; in experiment [3] it was 1.26 (inactive); in experiment [4] it was -0.191 (inactive); in experiment [5], -0.494 (inactive).

`CC(C)[Si](C#Cc1ccccc1)(O[C@H](c1ccccc1)c1cn(Cc2ccccc2)nn1)C(C)C`: the results for the composite z-score (in experiment [1]; in the experiment with XIP peptide (Xip251-270)) were 0.0554 (inactive) and 0.877, respectively. Moreover, the z-score in experiment [2] was -1.18; in experiment [3], -1.11 (inactive); in experiment [4], 0.0998 (inactive); in experiment [5], 0.124 (inactive).

Take `COc1ccc(CCNC(=O)[C@@]2(C)c3ccccc3C(=O)N(Cc3ccc(OC(F)(F)F)cc3)[C@H]2c2ccc(CO)cc2)cc1`: the composite z-score was 1.06 (inactive) in experiment [1] and 0.666 in the experiment with XIP peptide (Xip251-270). The z-score was -1.21 in experiment [2], -4.22 (inactive) in experiment [3], -0.141 (inactive) in experiment [4] and -0.102 (inactive) in experiment [5].

(Values after PubChem BioAssay.)
